Consider 39 molecules from PubChem BioAssay (NCATS).

Molecules are shown by their SMILES. Values joined by “and” are separate entries in the source; they are usually repeats but may differ in a detail not shown here. Identical values can stand only once. Results filed as inconclusive are left out. A number with no mark means an inactive call. Active and inactive are the calls of the source. Calls come from the whole dose curve; as a rule, active = well fitted cell-killing curve with a large enough effect; inconclusive = small, poorly fitted or top-dose-only effect; inactive = flat fitted curve, though single readings scatter.
Potency is the fitted concentration of half-maximal effect.

One test can be described thus: Cellular viability qHTS for adrenocortical cancer (ACC) cell line SW-13 (AID 1963989).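 For activity (max response): cells grown in serum-free medium with ITS supplement; % is set by controls: 0 for no effect and ±100 for the full control effect.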 Note: nearly all actives have a fitted effect of over 65% in size. Conditions: SW-13 ACC cells viability, CellTiter-Glo, 48 h; activity (max response): hits give low values. Put shortly:
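Luminescent ATP read-out (CellTiter-Glo, 20 min at room temperature) measured metabolically competent SW-13 cells after 48 h compound treatment. Final concentrations spanned up to 46 uM; bortezomib served as positive control.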
Background: Quantitative high-throughput screening tests each substance at several concentrations.
As for `CN1C(=O)NC(=O)C(C)(C2=CCCCC2)C1=O` (stereo not drawn), the activity (max response) is -0.484%.

Take `C=CCC1(C(C)CC)C(=O)NC(=O)NC1=O` (stereo not drawn): the activity (max response) is 0.393%. In the case of `C[C@]12CC[C@H]3[C@@H](CC[C@@]45O[C@@H]4C(O)=C(C#N)C[C@]35C)[C@@H]1CC[C@@H]2O`, the activity (max response) is -12.1%. Consider `CC(C)(C)c1ccc(O)cc1`, for which the activity (max response) is 9.89%. As to `Oc1cc(Cl)ccc1Oc1ccc(Cl)cc1Cl`, the Potency was 7.94 µM (active) and 13 µM (active).

Regarding `CN1C(=O)CN=C(c2ccccc2)c2cc([N+](=O)[O-])ccc21`, the activity (max response) was 6.26%. For `COc1cc2c(cc1F)C(c1ccccc1Cl)=Nc1c(n[nH]c1C)N2`, the activity (max response) is -18.7%. Take `COc1ccc2c(c1OC)C(=O)O[C@H]2[C@@H]1c2cc3c(cc2CCN1C)OCO3`: the activity (max response) was 8.92%. As for `COc1cc(C[C@@H](C)N)c(OC)cc1C`, the activity (max response) is -18.7%. The same measure, in the same setting: the same measure for `CCOC(=O)CC(SP(=S)(OC)OC)C(=O)OCC` (stereo not drawn): 13.7% and 6.35%; for `CC(C)C(Br)C(=O)NC(N)=O` (stereo not drawn): -7.38%. In the case of `Oc1ccc(Cl)cc1Cc1ccccc1`, the Potency is 35.5 µM (active). Take `Clc1ccc(COC(Cn2ccnc2)c2ccc(Cl)cc2Cl)cc1` (stereo not drawn): the Potency was 25.1 µM (active). For the molecule `NCCc1cc(O)c(O)cc1O`, the activity (max response) is 6.64%. Consider `COc1ccc(C(=O)N2CCCC2=O)cc1`, for which the activity (max response) is -6.45% and 13%. With `CN1[C@H]2CC(O)C[C@H]1[C@H]1O[C@H]12` (stereo partly drawn), the activity (max response) is 10.2%.

Consider `CC(=O)C1CCOC1=O` (stereo not drawn), for which the activity (max response) was 9.4%.

As to `CC(C)=CC1C(C(=O)OCN2C(=O)C3=C(CCCC3)C2=O)C1(C)C` (stereo not drawn), the activity (max response) is -13.2%. Regarding `CCOC(=O)NC(O)C(Cl)(Cl)Cl` (stereo not drawn), the activity (max response) is 3.24%. On to `CC[N+](CC)(CC)CC`, for which the activity (max response) is 9.95%. On to `COc1ccc(OC)c(CC(C)N)c1` (stereo not drawn), for which the activity (max response) was -20.2%.

For `COC(=O)C1=CCCN(C)C1`, the activity (max response) was 1.83%. Turning to `Nc1ccccc1`, the activity (max response) was 7.78%.

With `CCC1(c2ccccc2)CCC(=O)NC1=O` (stereo not drawn), the activity (max response) was 7.87%. With `CC(C)NCC(O)c1ccc(N)c(C#N)c1` (stereo not drawn), the activity (max response) is 6.97%. Turning to `Cc1[nH]ncc1-c1cc2nc([C@@H]3CC4CCN3CC4)[nH]c(=O)c2s1`, the Potency was 28.2 µM (active). `CCCCCCCCCCCC[N+](C)(C)CCOc1ccccc1`: the Potency is 5.17 µM (active).

`CCC1(c2ccccc2)C(=O)N(COC)C(=O)N(COC)C1=O`: the activity (max response) is -1.61%. `COc1cc(CC(C)N)cc(OC)c1OC` (stereo not drawn): the activity (max response) is -27.2%.

For `COP(=S)(OC)Oc1ccc(SC)c(C)c1`, the activity (max response) is 5.91%.

Consider `CCCN(CCC)c1c([N+](=O)[O-])cc(S(N)(=O)=O)cc1[N+](=O)[O-]`, for which the Potency was 7.94 µM (active). As to `C=CCN1CC[C@]23CCCC[C@H]2[C@H]1Cc1ccc(O)cc13`, the activity (max response) is -5.85%. As to `COc1cc(N)c(Cl)cc1C(=O)NC1CN2CCC1CC2` (stereo not drawn), the activity (max response) is -1.3%.

Take `O=C(O)COc1ccccc1`: the activity (max response) is 18.4%.

A further test in a line: Cellular viability qHTS for adrenocortical cancer (ACC) cell line NCI-H295R (AID 1963990). Note: nearly all actives have a fitted effect of over 60% in size. Conditions: CellTiter-Glo ATP luminescence, 48 h; series mostly up to 46.1 µM. The essentials: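 IC50 and maximal efficacy derive from four-parameter logistic modelling of titration curves, with reads scaled between DMSO-only wells (0%) and doxorubicin hydrochloride (100% inhibition). Compounds spanned up to 46 uM over 48 h.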
`CN1C(=O)NC(=O)C(C)(C2=CCCCC2)C1=O` (stereo not drawn): the Potency entry was “inactive”. Consider `C=CCC1(C(C)CC)C(=O)NC(=O)NC1=O` (stereo not drawn), for which the Potency entry was “inactive”. Still for that read-out and setting: the same measure for `C[C@]12CC[C@H]3[C@@H](CC[C@@]45O[C@@H]4C(O)=C(C#N)C[C@]35C)[C@@H]1CC[C@@H]2O`: 28.2 µM (active); for `CC(C)(C)c1ccc(O)cc1`: “inactive”; for `Oc1cc(Cl)ccc1Oc1ccc(Cl)cc1Cl`: 3.16 µM (active) and 18.4 µM (active).

For the molecule `CN1C(=O)CN=C(c2ccccc2)c2cc([N+](=O)[O-])ccc21`, the Potency result is “inactive”. In the case of `COc1cc2c(cc1F)C(c1ccccc1Cl)=Nc1c(n[nH]c1C)N2`, the Potency entry was “inactive”. With `COc1ccc2c(c1OC)C(=O)O[C@H]2[C@@H]1c2cc3c(cc2CCN1C)OCO3`, the Potency result was “inactive”. Still for that read-out and setting: the same measure for `COc1cc(C[C@@H](C)N)c(OC)cc1C`: “inactive”. Regarding `CCOC(=O)CC(SP(=S)(OC)OC)C(=O)OCC` (stereo not drawn), the Potency entry is “inactive”. Regarding `CC(C)C(Br)C(=O)NC(N)=O` (stereo not drawn), the Potency entry is “inactive”. Regarding `C/C=C(/C)C(=O)O[C@H]1C(C)=C2[C@H]([C@@H]1OC(=O)CCCCCCC)[C@@](C)(OC(C)=O)C[C@H](OC(=O)CCC)[C@@]1(O)[C@H]2OC(=O)[C@@]1(C)O`, the Potency is 1.78 µM (active). On to `Oc1ccc(Cl)cc1Cc1ccccc1`, for which the Potency was 12.6 µM (active) and 23.1 µM (active). The same measure, in the same setting: the same measure for `Clc1ccc(COC(Cn2ccnc2)c2ccc(Cl)cc2Cl)cc1` (stereo not drawn): 22.4 µM (active); for `NCCc1cc(O)c(O)cc1O`: “inactive”; for `COc1ccc(C(=O)N2CCCC2=O)cc1`: “inactive”. `CN1[C@H]2CC(O)C[C@H]1[C@H]1O[C@H]12` (stereo partly drawn): the Potency result was “inactive”. For `CC(=O)C1CCOC1=O` (stereo not drawn), the Potency entry is “inactive”. `CC(C)=CC1C(C(=O)OCN2C(=O)C3=C(CCCC3)C2=O)C1(C)C` (stereo not drawn): the Potency entry was “inactive”. In the case of `CCOC(=O)NC(O)C(Cl)(Cl)Cl` (stereo not drawn), the Potency result is “inactive”. With `CC[N+](CC)(CC)CC`, the Potency result was “inactive”. On the same count and under the same terms, the same measure for `COc1ccc(OC)c(CC(C)N)c1` (stereo not drawn): “inactive”; for `COC(=O)C1=CCCN(C)C1`: “inactive”; for `Nc1ccccc1`: “inactive”. `CCC1(c2ccccc2)CCC(=O)NC1=O` (stereo not drawn): the Potency result was “inactive”.

Consider `CC(C)NCC(O)c1ccc(N)c(C#N)c1` (stereo not drawn), for which the Potency result is “inactive”. Regarding `Cc1[nH]ncc1-c1cc2nc([C@@H]3CC4CCN3CC4)[nH]c(=O)c2s1`, the Potency is 28.2 µM (active). With `Clc1ccc(CCC(Cn2ccnc2)Sc2c(Cl)cccc2Cl)cc1` (stereo not drawn), the Potency was 20.6 µM (active) and 35.5 µM (active). With `CCCCCCCCCCCC[N+](C)(C)CCOc1ccccc1`, the Potency is 23.1 µM (active). Consider `CO/C=C(/C(=O)OC)c1ccccc1Oc1cc(Oc2ccccc2C#N)ncn1`, for which the Potency was 7.94 µM (active).

For `C/C(=C\c1csc(C)n1)[C@@H]1C[C@@H]2O[C@@H]2CCC[C@H](C)[C@H](O)[C@@H](C)C(=O)C(C)(C)[C@@H](O)CC(=O)O1`, the Potency is 0.0224 µM (active). For `CCC1(c2ccccc2)C(=O)N(COC)C(=O)N(COC)C1=O`, the Potency entry was “inactive”. Take `COc1cc(CC(C)N)cc(OC)c1OC` (stereo not drawn): the Potency result was “inactive”. Consider `COP(=S)(OC)Oc1ccc(SC)c(C)c1`, for which the Potency entry was “inactive”. Take `CCCN(CCC)c1c([N+](=O)[O-])cc(S(N)(=O)=O)cc1[N+](=O)[O-]`: the Potency is 7.94 µM (active). Regarding `C=CCN1CC[C@]23CCCC[C@H]2[C@H]1Cc1ccc(O)cc13`, the Potency result is “inactive”.

For the molecule `CCO[C@H]1O[C@@H]2OC3(C)CC[C@H]4[C@H](C)CC[C@@H]([C@H]1C)[C@@]24OO3`, the Potency result was “inactive”.

`COc1cc(N)c(Cl)cc1C(=O)NC1CN2CCC1CC2` (stereo not drawn): the Potency result is “inactive”. In the case of `O=C(O)COc1ccccc1`, the Potency entry is “inactive”.
